Where “and” joins values, the source holds several entries; their conditions need not be identical. Equal entries are not always repeated. Hit rate of the full screen: of about 5,500 compounds, about 2,000 (36%) were called active. Inconclusive results (about 18%) are left out. Cut-off read from the data, not from the text of the source: active = normalized growth mostly below about 0.91 (no sharp cut-off); inconclusive = no clear call, values can overlap the other calls; inactive = mostly above about 0.92. Some of the results follow.
Assay: chemical genetic growth profiling, strain panel (AID 1159580);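 note: tested at 20 µM; growth read once vehicle control cultures reached saturation at 30 °C; 1 = growth at the plate median or of vehicle wells; lower values mean less growth of the strain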
Details: S. cerevisiae deletion strains, growth OD

Measured: normalized growth

Nc1ccn(C2O[C@H](CO)[C@@H](O)[C@@H]2O)c(=O)n1 (stereo partly drawn)
inactive: locus YAL021C, strain ccr4, hits give low values 0.997 | locus YAL026C, strain drs2, hits give low values 0.974 | locus YAL030W, strain snc1, hits give low values 0.999 | locus YBL061C, strain skt5, hits give low values 1.01 | locus YBR009C, strain hhf1, hits give low values 0.972 | locus YBR021W, strain FUR4, hits give low values 1.02 | locus YBR023C, strain chs3, hits give low values 1.02 | locus YBR171W, strain sec66, hits give low values 0.994 | locus YBR229C, strain ROT2, hits give low values 1.01 | locus YBR231C, strain swc5, hits give low values 0.999 | locus YBR279W, strain paf1, hits give low values 0.998 | locus YCL011C, strain gbp2, hits give low values 1 | locus YCL016C, strain dcc1, hits give low values 1.05 | locus YCL029C, strain bik1, hits give low values 1 | locus YCL061C, strain MRC1, hits give low values 1.01 | locus YCL069W, strain vba3, hits give low values 0.979 | locus YCR088W, strain abp1, hits give low values 0.986 | locus YDL005C, strain med2, hits give low values 0.989 | locus YDL035C, strain GPR1, hits give low values 1.03 | locus YDL040C, strain nat1, hits give low values 0.984 | locus YDL074C, strain BRE1, hits give low values 1.01 | locus YDL101C, strain DUN1, hits give low values 1 | locus YDL185W, strain tfp1, hits give low values 0.991 | locus YDL192W, strain arf1, hits give low values 0.998 | locus YDR001C, strain nth1, hits give low values 0.989 | locus YDR069C, strain doa4, hits give low values 0.984 | locus YDR101C, strain arx1, hits give low values 1.02 | locus YDR137W, strain rgp1, hits give low values 1.01 | locus YDR159W, strain sac3, hits give low values 0.961 | locus YDR162C, strain NBP2, hits give low values 1.02 | locus YDR195W, strain ref2 0.997 | locus YDR297W, strain sur2, hits give low values 0.986 | locus YDR318W, strain mcm21, hits give low values 1 | locus YDR334W, strain swr1, hits give low values 0.987 | locus YDR335W, strain msn5, hits give low values 0.997 | locus YDR388W, hits give low values 0.994 | locus YDR392W, strain spt3, hits give low values 0.943 | locus YDR502C, strain sam2, hits give low values 1.02 | locus YEL003W, strain gim4, hits give low values 0.973 | locus YEL037C, strain rad23, hits give low values 0.973 | locus YEL061C, strain CIN8 (second series), hits give low values 0.976 | locus YEL061C, strain CIN8, hits give low values 1.01 | locus YER015W, strain faa2, hits give low values 1.01 | locus YER016W, strain bim1, hits give low values 1.01 | locus YER110C, hits give low values 1 | locus YER111C, strain swi4, hits give low values 0.987 | locus YER155C, strain BEM2 (second series), hits give low values 0.969 | locus YER155C, strain BEM2, hits give low values 1.01 | locus YER167W, strain BCK2, hits give low values 1.01 | locus YFR010W, strain ubp6, hits give low values 0.976 | locus YGL078C, strain dbp3, hits give low values 0.995 | locus YGL086W, strain mad1, hits give low values 1 | locus YGL167C, strain pmr1, hits give low values 1.01 | locus YGL173C, strain kem1, hits give low values 1 | locus YGL227W, strain vid30, hits give low values 0.995 | locus YGL240W, strain doc1, hits give low values 1 | locus YGL248W, strain PDE1, hits give low values 0.987 | locus YGL253W, strain hxk2, hits give low values 1 | locus YGR135W, strain pre9, hits give low values 0.983 | locus YGR252W, strain gcn5, hits give low values 1 | locus YHR013C, strain ard1, hits give low values 1.02 | locus YHR027C, strain rpn1, hits give low values 0.996 | locus YHR030C, strain SLT2, hits give low values 1.01 and 1.02 | locus YHR079C, strain IRE1 (second series), hits give low values 0.996 | locus YHR079C, strain IRE1, hits give low values 1.02 | locus YHR094C, strain hxt1, hits give low values 0.996 | locus YHR129C, strain ARP1, hits give low values 1.01 | locus YHR142W, strain chs7, hits give low values 1.01 | locus YHR200W, strain rpn10, hits give low values 1 | locus YIL066C, strain RNR3, hits give low values 1.01 | locus YIL073C, strain SPO22, hits give low values 1.01 | locus YIL125W, strain kgd1, hits give low values 0.997 | locus YIR030C, strain dcg1, hits give low values 1.01 | locus YJL092W, strain hpr5, hits give low values 0.985 | locus YJL095W, strain BCK1 (second series), hits give low values 1 | locus YJL095W, strain BCK1, hits give low values 0.977 and 1.01 | locus YJL115W, strain asf1, hits give low values 0.978 | locus YJL129C, strain trk1, hits give low values 1.01 | locus YJL134W, strain LCB3, hits give low values 1 | locus YJL154C, strain vps35, hits give low values 0.981 | locus YJL164C, strain tpk1, hits give low values 0.989 | locus YJL166W, strain qcr8, hits give low values 1.02 | locus YJL168C, strain set2, hits give low values 1 | locus YJL187C, strain SWE1 (second series), hits give low values 0.997 | locus YJL187C, strain SWE1, hits give low values 0.994 | locus YJR043C, strain POL32, hits give low values 1.03 | locus YJR066W, strain TOR1, hits give low values 0.99 | locus YJR075W, strain HOC1, hits give low values 1.01

— PubChem BioAssay AID1159580 (chemical genetic matrix, 2015)
